# Experimental data published in PubChem BioAssay.
# Calls of active or inactive are those of the source.
# How the values were obtained:
# [1] = test system: PRMT1 (protein arginine N-methyltransferase 1); assay: PRMT1 binders on small-molecule microarrays, primary screen, biochemical, small-molecule microarray, 635 nm fluorescence (AID 1088); conditions: small-molecule microarray binding, higher = more signal;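 also: binding of Prmt1 protein to compounds spotted on small-molecule microarray slides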
# [2] = yeast growth modulation, basal conditions, primary screen, YJM789 clinical isolate, OD600, 24 h (AID 1089);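 also: growth of clinical yeast isolate S. cerevisiae YJM 789 seeded 1000 cells per well; test concentration not given here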; conditions: S. cerevisiae YJM789 growth, higher = more signal, called active from +8 up or from −8 down
# [3] = fission yeast growth modulation, primary screen, strain 972, OD600, 24 h, no modulator (AID 1090);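 also: basal condition with compound alone and no growth modifier present; test concentration not given here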; conditions: S. pombe 972 growth, higher = more signal, called active from +8 up or from −8 down
# [4] = S. cerevisiae growth modulation with rapamycin, primary screen, strain BY4716, OD600, 96 h (AID 1091); conditions: higher = more signal, called active from +8 up or from −8 down; also: test concentration not given here
# [5] = biological target: Torsin-1A-interacting protein 2 (Homo sapiens) (UniProt Q8NFQ8); assay: LULL1 binders on small-molecule microarray, primary screen, cell lysate, human LULL1 lysate, 635/667 nm fluorescence (AID 1092); conditions: hLULL1 lysate binding, 635 nm fluorescence, higher = more signal;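 also: probe is lysate of COS7 cells overexpressing human LULL1; score merges per-feature 667 nm fluorescence with signal-to-noise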
# Torsin-1A-interacting protein 2 (Homo sapiens), sequence (Q8NFQ8 whole entry, looked up): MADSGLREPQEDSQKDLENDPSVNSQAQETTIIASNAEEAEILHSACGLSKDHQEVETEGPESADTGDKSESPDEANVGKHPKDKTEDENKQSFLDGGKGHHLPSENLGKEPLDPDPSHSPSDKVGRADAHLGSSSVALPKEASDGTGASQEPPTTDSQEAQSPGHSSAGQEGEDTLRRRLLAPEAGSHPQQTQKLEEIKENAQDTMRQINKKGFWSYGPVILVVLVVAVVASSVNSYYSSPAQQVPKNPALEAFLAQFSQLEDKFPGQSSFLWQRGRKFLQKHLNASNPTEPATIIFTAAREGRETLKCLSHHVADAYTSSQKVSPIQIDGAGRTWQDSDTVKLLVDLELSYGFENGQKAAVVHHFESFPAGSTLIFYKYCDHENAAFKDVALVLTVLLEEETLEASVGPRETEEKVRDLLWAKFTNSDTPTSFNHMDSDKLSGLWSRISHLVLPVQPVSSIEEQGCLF
# [6] = E. coli growth modulation, two-sided OD650, primary screen, E. coli filamentation project, strain DRC41, 24 h (AID 1093); conditions: OD650, 24 h, higher = more signal, called active from +8 up or from −8 down;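 also: MC1000 strain lacking acrAB efflux and sulA so SOS filamentation is blocked; test concentration not given here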
# [7] = small-molecule microarray binders of probe aLefty2, primary screen, biochemical, biotinylated probe, 635/667 nm fluorescence (AID 1094); conditions: higher = more signal;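 also: score merges spot fluorescence near 667 nm with spot signal-to-noise ratio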
# [8] = test system: Noggin (protein binding on small-molecule microarray); assay: Noggin binders on small-molecule microarray, primary screen, biochemical, 635/667 nm fluorescence (AID 1095); conditions: 635 nm fluorescence, higher = more signal;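 also: score merges 667 nm feature fluorescence with signal to noise over triplicate slides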
# [9] = biological target: Neurogenic locus notch homolog protein 3 (Homo sapiens) (UniProt Q9UM47); assay: NOTCH3 binders on small-molecule microarray, primary screen, biochemical, 635/667 nm fluorescence (AID 1096); conditions: NOTCH3 binding, 635 nm fluorescence, higher = more signal
# Neurogenic locus notch homolog protein 3 (Homo sapiens), sequence (Q9UM47 whole entry, looked up): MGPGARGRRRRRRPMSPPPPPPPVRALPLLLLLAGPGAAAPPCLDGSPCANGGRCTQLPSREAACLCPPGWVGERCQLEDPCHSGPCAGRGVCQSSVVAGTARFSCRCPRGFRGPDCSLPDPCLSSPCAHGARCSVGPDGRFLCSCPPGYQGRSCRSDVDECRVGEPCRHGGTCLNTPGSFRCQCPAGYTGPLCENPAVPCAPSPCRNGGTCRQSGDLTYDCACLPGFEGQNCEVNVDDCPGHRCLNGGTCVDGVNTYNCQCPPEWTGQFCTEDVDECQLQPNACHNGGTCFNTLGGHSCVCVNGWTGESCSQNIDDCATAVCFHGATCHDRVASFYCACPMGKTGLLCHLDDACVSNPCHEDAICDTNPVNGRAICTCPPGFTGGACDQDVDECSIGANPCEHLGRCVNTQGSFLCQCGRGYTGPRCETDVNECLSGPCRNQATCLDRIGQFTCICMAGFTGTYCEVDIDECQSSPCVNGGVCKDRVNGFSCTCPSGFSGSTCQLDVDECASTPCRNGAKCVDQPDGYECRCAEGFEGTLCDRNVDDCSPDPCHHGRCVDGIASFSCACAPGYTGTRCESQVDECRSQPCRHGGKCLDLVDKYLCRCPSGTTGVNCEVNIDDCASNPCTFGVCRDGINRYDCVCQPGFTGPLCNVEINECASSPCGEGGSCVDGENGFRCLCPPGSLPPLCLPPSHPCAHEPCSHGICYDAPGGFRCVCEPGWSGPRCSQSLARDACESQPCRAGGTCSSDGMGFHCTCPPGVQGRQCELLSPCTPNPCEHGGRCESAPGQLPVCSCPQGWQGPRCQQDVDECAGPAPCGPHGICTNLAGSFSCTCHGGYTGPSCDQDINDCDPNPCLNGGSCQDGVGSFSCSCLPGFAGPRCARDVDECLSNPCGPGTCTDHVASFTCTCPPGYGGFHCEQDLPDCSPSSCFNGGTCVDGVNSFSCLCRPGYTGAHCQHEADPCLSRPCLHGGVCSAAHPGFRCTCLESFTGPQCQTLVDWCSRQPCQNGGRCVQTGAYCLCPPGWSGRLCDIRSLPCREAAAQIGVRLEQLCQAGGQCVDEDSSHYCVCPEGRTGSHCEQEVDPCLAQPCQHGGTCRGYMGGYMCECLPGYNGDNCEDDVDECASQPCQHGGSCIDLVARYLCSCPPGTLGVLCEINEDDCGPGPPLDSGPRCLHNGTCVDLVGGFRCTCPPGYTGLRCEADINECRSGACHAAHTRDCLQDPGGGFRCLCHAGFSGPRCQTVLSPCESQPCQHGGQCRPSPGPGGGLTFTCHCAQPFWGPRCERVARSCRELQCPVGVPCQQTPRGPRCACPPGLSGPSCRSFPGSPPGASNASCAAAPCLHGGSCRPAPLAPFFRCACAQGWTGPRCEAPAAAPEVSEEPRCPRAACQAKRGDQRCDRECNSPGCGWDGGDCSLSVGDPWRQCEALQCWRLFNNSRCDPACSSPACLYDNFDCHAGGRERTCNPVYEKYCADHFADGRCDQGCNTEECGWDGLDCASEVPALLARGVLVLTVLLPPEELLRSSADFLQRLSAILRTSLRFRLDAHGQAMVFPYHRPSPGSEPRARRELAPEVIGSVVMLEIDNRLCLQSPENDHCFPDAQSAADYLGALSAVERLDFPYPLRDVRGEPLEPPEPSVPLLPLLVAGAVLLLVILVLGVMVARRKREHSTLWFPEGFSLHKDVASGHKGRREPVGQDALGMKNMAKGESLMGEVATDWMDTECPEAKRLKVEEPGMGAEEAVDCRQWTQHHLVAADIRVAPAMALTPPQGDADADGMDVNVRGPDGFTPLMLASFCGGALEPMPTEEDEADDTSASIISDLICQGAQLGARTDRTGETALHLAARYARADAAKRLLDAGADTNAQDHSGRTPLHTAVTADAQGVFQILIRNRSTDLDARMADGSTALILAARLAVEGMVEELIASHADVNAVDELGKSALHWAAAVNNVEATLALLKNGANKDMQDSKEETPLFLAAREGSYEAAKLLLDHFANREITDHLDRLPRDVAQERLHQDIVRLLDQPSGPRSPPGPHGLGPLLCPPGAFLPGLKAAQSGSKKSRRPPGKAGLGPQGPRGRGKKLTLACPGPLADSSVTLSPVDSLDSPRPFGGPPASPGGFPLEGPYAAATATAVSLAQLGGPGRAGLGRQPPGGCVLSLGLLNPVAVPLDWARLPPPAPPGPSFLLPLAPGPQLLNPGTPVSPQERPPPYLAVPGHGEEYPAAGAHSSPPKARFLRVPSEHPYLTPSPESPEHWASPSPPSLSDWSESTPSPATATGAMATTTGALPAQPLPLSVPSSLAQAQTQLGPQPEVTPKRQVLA
# [10] = small-molecule microarray binders of probe aEGFR, primary screen, biochemical, biotinylated probe, 635/667 nm fluorescence (AID 1097); conditions: higher = more signal;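 also: probe is a biotinylated anti-EGFR antibody binding compounds printed on slides; score combines fluorescence near 667 nm and signal to noise of each spot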
# [11] = test system: Plasmodium falciparum Sir2 (PF13_0152, Sir2A); assay: pfSir2 binders on small-molecule microarrays, primary screen, biochemical, small-molecule microarray, 635 nm fluorescence (AID 1098); conditions: small-molecule microarray binding, fluorescence 635 nm; higher = more signal;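 also: score merges spot fluorescence intensity with its signal-to-noise ratio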
# [12] = small-molecule microarray binders of probe aDKK1, primary screen, biochemical, biotinylated probe, 635/667 nm fluorescence (AID 1099); conditions: higher = more signal;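 also: score merges 667nm spot fluorescence with signal to noise across triplicate slides; reference of the scale not given here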
# [13] = small-molecule microarray binders of probe aCHRDL2, primary screen, biochemical, biotinylated probe, 635/667 nm fluorescence (AID 1100); conditions: higher = more signal
# [14] = splicing luciferase reporter signal modulators, primary screen, spliceosome inhibition project, cell-based, HEK293, splice +/- reporter (AID 1101); conditions: luminescence, 24 h, higher = more signal, called active from +8 up or from −8 down;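 also: HEK293 cells carrying a splicing-competent luciferase reporter gene; test concentration not given here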
# [15] = biological target: Fibroblast growth factor 10 (Homo sapiens) (UniProt O15520); assay: FGF10 binders on small-molecule microarrays, primary screen, biochemical, small-molecule microarray, 635 nm fluorescence (AID 1102); conditions: FGF10 binding, fluorescence 635 nm, higher = more signal
# Fibroblast growth factor 10 (Homo sapiens), sequence (O15520 whole entry, looked up): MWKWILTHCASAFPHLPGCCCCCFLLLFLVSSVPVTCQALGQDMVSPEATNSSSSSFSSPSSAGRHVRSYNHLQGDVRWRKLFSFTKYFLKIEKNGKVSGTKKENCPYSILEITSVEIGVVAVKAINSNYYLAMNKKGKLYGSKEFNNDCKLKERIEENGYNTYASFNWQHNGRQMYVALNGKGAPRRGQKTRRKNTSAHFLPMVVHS
# [16] = test system: glycogen synthase kinase-3 (GSK3A per assay name; protocol says GSK3B); assay: GSK3 binders on small-molecule microarrays, primary screen, biochemical, small-molecule microarray, 635 nm fluorescence, GSK3A (AID 1103); conditions: small-molecule microarray binding, fluorescence 635 nm; higher = more signal; also: the record names both GSK3A and GSK3B
# [17] = biological target: Epidermal growth factor receptor (Homo sapiens) (UniProt P00533); assay: EGFR binders on small-molecule microarrays, primary screen, biochemical, small-molecule microarray, 635 nm fluorescence (AID 1104); conditions: EGFR binding, higher = more signal;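 also: score merges 667 nm emission intensity with spot signal to noise over triplicate slides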
# Epidermal growth factor receptor (Homo sapiens), sequence (P00533 whole entry, looked up): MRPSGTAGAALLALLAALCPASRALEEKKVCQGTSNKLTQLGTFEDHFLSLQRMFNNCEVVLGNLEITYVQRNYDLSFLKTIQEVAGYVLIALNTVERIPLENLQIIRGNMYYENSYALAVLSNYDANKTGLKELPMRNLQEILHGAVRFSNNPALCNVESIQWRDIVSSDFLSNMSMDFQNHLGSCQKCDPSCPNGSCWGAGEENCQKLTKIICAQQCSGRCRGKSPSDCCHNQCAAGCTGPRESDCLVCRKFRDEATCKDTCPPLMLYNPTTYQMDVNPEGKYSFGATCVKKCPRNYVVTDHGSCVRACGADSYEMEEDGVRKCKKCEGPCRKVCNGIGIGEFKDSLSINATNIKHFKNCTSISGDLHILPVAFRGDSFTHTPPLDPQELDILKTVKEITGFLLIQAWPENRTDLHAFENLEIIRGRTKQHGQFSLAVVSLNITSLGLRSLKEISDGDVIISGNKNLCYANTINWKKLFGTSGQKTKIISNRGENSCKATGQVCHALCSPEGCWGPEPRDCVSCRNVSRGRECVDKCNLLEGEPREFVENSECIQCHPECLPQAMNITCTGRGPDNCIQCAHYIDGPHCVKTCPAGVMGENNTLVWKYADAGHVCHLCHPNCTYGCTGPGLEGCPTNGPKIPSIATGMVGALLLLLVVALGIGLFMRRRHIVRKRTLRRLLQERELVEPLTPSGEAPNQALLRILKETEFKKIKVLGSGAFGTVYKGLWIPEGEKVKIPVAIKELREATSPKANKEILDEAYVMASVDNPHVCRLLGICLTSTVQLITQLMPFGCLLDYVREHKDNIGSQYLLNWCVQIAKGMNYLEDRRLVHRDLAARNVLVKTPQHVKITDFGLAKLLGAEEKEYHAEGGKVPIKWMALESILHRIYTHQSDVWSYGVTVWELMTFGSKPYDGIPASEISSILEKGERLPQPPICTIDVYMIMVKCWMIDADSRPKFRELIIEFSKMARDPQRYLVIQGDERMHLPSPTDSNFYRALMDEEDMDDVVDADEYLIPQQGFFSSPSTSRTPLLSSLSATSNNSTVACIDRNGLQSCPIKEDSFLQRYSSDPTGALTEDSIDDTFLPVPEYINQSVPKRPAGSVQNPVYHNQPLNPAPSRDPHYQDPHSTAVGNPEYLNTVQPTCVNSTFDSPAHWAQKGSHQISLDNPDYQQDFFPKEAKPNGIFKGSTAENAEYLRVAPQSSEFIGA
# [18] = biological target: Follistatin-related protein 3 (Homo sapiens) (UniProt O95633); assay: FSTL3 binders on small-molecule microarrays, primary screen, biochemical, small-molecule microarray, 635 nm fluorescence (AID 1105); conditions: FSTL3 binding, higher = more signal;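 also: score merges emission near 667 nm and signal to noise per printed spot across three slides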
# Follistatin-related protein 3 (Homo sapiens), sequence (O95633 whole entry, looked up): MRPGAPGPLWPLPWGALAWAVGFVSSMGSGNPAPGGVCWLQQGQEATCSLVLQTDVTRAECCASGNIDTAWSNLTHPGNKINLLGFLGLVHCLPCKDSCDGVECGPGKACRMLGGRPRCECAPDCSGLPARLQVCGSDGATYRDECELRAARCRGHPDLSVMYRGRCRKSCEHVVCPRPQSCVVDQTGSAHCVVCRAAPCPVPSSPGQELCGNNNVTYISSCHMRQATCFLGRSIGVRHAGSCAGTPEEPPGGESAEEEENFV
# [19] = biological target: Dickkopf-related protein 1 (Homo sapiens) (UniProt O94907); assay: DKK1 binders on small-molecule microarrays, primary screen, biochemical, small-molecule microarray, 635 nm fluorescence scan (AID 1106); conditions: DKK1 binding, higher = more signal;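 also: score merges emission near 667 nm with signal to noise over three replicate slides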
# Dickkopf-related protein 1 (Homo sapiens), sequence (O94907 whole entry, looked up): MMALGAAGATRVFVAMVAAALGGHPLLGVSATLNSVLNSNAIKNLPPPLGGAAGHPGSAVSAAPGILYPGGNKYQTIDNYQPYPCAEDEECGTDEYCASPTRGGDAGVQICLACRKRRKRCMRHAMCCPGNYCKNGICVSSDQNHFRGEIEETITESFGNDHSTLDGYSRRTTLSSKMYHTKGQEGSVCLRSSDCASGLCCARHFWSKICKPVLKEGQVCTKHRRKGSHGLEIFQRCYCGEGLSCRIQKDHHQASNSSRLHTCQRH
# [20] = test system: Inhibin beta A chain (activin A); assay: INHBA (activin A) binders on microarrays, primary screen, biochemical, small-molecule microarray, 635 nm fluorescence scan (AID 1107); conditions: small-molecule microarray binding, higher = more signal;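 also: mouse activin A protein probed at 4.33 µg/mL on printed slides; score merges bound-protein fluorescence near 667 nm with spot signal-to-noise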
SMILES,composite z-score [1],z-score [2],z-score [3],z-score [4],composite z-score [5],z-score [6],composite z-score [7],composite z-score [8],composite z-score [9],composite z-score [10],composite z-score [11],composite z-score [12],composite z-score [13],z-score [14],composite z-score [15],composite z-score [16],composite z-score [17],composite z-score [18],composite z-score [19],composite z-score [20]
O=C1O[C@@H](c2ccccc2)[C@@H](c2ccccc2)N2[C@@H](c3ccccc3OCCO)[C@]3(C(=O)Nc4ccc(C#CC5(O)CCCCCC5)cc43)[C@@H](C(=O)NC[C@H](O)c3ccccc3)[C@H]12,1.55,1.77 (inactive),1.16 (inactive),4.86 (inactive),3.08,-0.371 (inactive),0.161,1.69,1.05,0.146,1.06,1.64,0.204,-0.525 (inactive),1.3,0.868,0.265,1.08,0.283,1
[N-]=[N+]=NCc1ccccc1[C@H]1OC(c2ccc(OCCCO)cc2)=N[C@@]1(Cc1ccccc1)C(=O)O,1.55,-0.36 (inactive),-2.06 (inactive),-0.759 (inactive),2.81,-0.395 (inactive),0.0869,0.462,0.502,0.346,0.208,0.213,0.884,-1.01 (inactive),0.621,0.51,0.0378,0.47,-0.213,1.25
C=C[C@H](OC)[C@@H](OC(=O)Nc1ccc(SC)cc1)c1ccc(OCCO)cc1,1.15,0.458 (inactive),-0.339 (inactive),0.513 (inactive),2.67,1.15 (inactive),-0.0478,-0.555,-0.179,0.507,1.08,0.242,0.796,-1.96 (inactive),0.141,0.0735,-0.196,-0.275,0.155,-0.176
O=C1OCC=C[C@H]2OC34C=CCN(CCN5CCOCC5)C(=O)[C@H]3N(CCCCCCO)C(=O)[C@@H]4[C@@H]12 (stereo not given in full),0.171,-1.4 (inactive),-1.1 (inactive),-0.918 (inactive),2.87,-0.608 (inactive),-0.0009,0.0056,-0.0123,0.0792,1.18,-0.148,0.251,0.364 (inactive),-0.231,-0.162,-0.0057,0.376,0.0105,1.35
O=C1C[C@@](C(=O)O)(c2ccc([N+](=O)[O-])cc2)[C@@H](c2ccc(CO)cc2I)N1CC12CC3CC(CC(C3)C1)C2,1.47,-0.12 (inactive),-3.03 (inactive),5.6 (inactive),2.79,0.177 (inactive),-0.0096,0.0251,1.06,-0.0056,0.816,1.23,1.13,-0.0388 (inactive),0.248,0.48,0.12,0.206,-1.1,0.723
C=C(CCCC)/C(=C/C[C@H](OC(C)=O)c1ccc(CO)o1)c1cc(C(=O)OC)ccc1OC,1.56,1.02 (inactive),-1.01 (inactive),-0.194 (inactive),1.8,1.05 (inactive),-0.0371,1.8,1.09,-0.125,1.43,-0.0797,-0.438,-0.27 (inactive),1.25,0.469,-0.102,1.25,0.291,0.638
NC(=O)[C@]1(Cc2ccccc2)N=C(c2ccc(OCCCO)cc2)O[C@@H]1c1ccccc1,0.588,-0.94 (inactive),-1.17 (inactive),-0.314 (inactive),3.54,-0.351 (inactive),0.0781,-0.165,0.658,0.0182,0.647,1.2,0.751,-0.072 (inactive),0.61,0.0914,-0.722,-0.144,-0.109,0.558
CC(=O)NCCCC[C@@H]1NC(=O)[C@@H]2C[C@H](C(=O)NCc3ccc(F)cc3)[C@H](c3ccc(O)cc3)N2C1=O,1.54,-0.36 (inactive),-1.36 (inactive),-0.713 (inactive),2.41,1.53 (inactive),-0.128,1.67,0.208,-0.122,1.51,-0.239,-0.072,-0.661 (inactive),0.784,0.767,0.0059,0.177,0.592,0.0015
C=C(C(=O)CC[C@@H](OC(=O)c1cccnc1)c1ccc(OCCO)cc1)C(C)C,1.57,-24.3 (active),-20.5 (active),-4.75 (inactive),0.111,-0.808 (inactive),-0.209,1.58,0.344,-0.0972,0.603,-0.312,-0.188,-0.255 (inactive),0.922,0.154,-0.255,0.802,0.906,0.223
